We go through eight compounds from PubChem BioAssay (NCI).

What all share (experiment): NCI-60 one-dose screen, 48 h (100 = growth as untreated, 0 = no growth, -100 = all killed)
Holding throughout (details): 10 µM unless noted

Assay [1] deals with DU-145 prostate.
The test system of assay [2] is K-562 leukemia.
Assay [3] has as its system MALME-3M melanoma.
The test system of assay [4] is MDA-MB-231 breast.
The subject of assay [5] is RXF 393 renal.
The test system of assay [6] is SF-268 CNS.
In assay [7] the test system is SF-295 CNS.
In assay [8] the test system is SF-539 CNS.
In assay [9] the test system is UACC-257 melanoma.
The subject of assay [10] is M14 melanoma.
The subject of assay [11] is HCT-15 colon.
In assay [12] the test system is HT29 colon.
For assay [13], the system named is SNB-75 CNS.
Assay [14] deals with SNB-19 CNS.
The subject of assay [15] is U251 CNS.
The subject of assay [16] is PC-3 prostate.
Assay [17] has as its system UACC-62 melanoma.
Assay [18] relates to LOX IMVI melanoma.
Assay [19] deals with SK-MEL-28 melanoma.
Assay [20] relates to SK-MEL-5 melanoma.

Compounds without any hit were thinned out: in the full panel of roughly 83,000, 20% have a hit.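 Percent growth is the endpoint: 0 to 100 indicates growth inhibition (40 means 60% inhibition), 0 means no net growth, and negative values indicate cell death.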 Values without a mark were called inactive. Activity calls are given as the source filed them. Rule for the calls: active = growth percent below 10; inactive = the rest.

With `Nc1ccc2c(c1)c(N)nn2C(=O)Nc1ccc(Cc2ccccc2)cc1`, the growth was 79.3% in assay [1]; -5.66% (active) in assay [2]; 75.3% in assay [3]; 60.6% in assay [4]; 99.8% in assay [5]; 83.9% in assay [6]. Also, the growth was 48% in assay [7]; 73.6% in assay [8]; 79.1% in assay [9]; 46.8% in assay [10]; 44.5% in assay [11]; 76.8% in [12]. Further, the growth was 126% in assay [13]; 105% in [14]; 59.9% in [15]; 60.2% in assay [16]; 7.09% (active) in assay [17]; 40.3% in assay [18]. Besides, the growth in assay [19] was 115%.

For the compound `CC(C)(C)CC(C)(C)Nc1c(-c2ccncc2)nc2cnccn12`, the growth in [1] was 106%; in [2], 98.4%; in assay [3], 110%; in [4], 95%; in assay [5], 93.8%; in assay [6], 98.6%. For the same compound, the growth in assay [7] is 101%; in assay [8], 93.8%; in assay [9], 103%; in [10], 100%; in assay [11], 97.9%; in assay [12], 93%. The growth in assay [13] is 80.4%; in assay [14] it was 97.3%; in [15], 99.2%; in assay [16], 97.7%; in [17], 92.9%; in assay [18], 98.8%. Besides, the growth in assay [19] is 112%.

Consider `COc1ccc(/C=N\NC(=O)c2cc(-c3ccc(Br)cc3)n(-c3ccc(S(N)(=O)=O)cc3)n2)cc1`, for which the growth was 58.6% in [1]; 11.4% in assay [2]; 47% in [3]; 70.4% in [4]; 18.5% in assay [5]; 53.1% in assay [6]. Moreover, the growth in assay [7] is 11%; in assay [8] it was 18.3%; in assay [9] it was 66.2%; in assay [10] it was 30.9%; in assay [11] it was 33.3%; in [12] it was 36.7%. Further, the growth is -27.8% (active) in [13]; 57.3% in [14]; 51.3% in assay [15]; 51.2% in assay [16]; 42% in assay [20]; 32.3% in assay [17]. In assay [19], the growth is 47.4%.

In the case of `NC(N)=Nc1nc2ccccc2n2c1nc1ccccc12`, the growth in [1] was 33.3%; in assay [2], 17.9%; in [3], 35.6%; in assay [4], 53.2%; in assay [5], 35%; in assay [6] it was 28.5%. Also, the growth in assay [7] is 24.2%; in [8], 50.3%; in assay [9] it was 60.3%; in [10] it was 42.6%; in assay [11], 25.9%; in [12], 18.2%. Also, the growth in [13] was 43.7%; in [14], 38.8%; in assay [15], 27.8%; in assay [16] it was 48.5%; in assay [17], 40.7%; in assay [18], 20.6%. Also, the growth in [19] was 82.3%.

Consider `Cc1cc(NCc2cc(Nc3ccnc4cc(Cl)ccc34)ccc2F)nc(N2CCCC2)n1`, for which the growth in assay [1] is 10.8%; in assay [2] it was -46.2% (active); in assay [3], -65.6% (active); in assay [4], -49.1% (active); in [5], -65.5% (active); in assay [6], -2.08% (active). Further, the growth is -84.4% (active) in assay [7]; -68.5% (active) in [8]; -17.8% (active) in assay [9]; -71.3% (active) in assay [10]; -60.7% (active) in [11]; -40.2% (active) in assay [12]. In addition, the growth in [13] is -87.3% (active); in [14] it was 28.9%; in assay [15], -64.7% (active); in assay [16], 17.5%; in assay [17] it was -62.6% (active); in [18] it was -92.8% (active). In assay [19], the growth was -69.4% (active).

With `O=C(NCCc1ccc(O)c(O)c1)C12CC3CC(CC(C3)C1)C2`, the growth was 101% in assay [1]; 92.6% in assay [2]; 107% in [3]; 85.5% in [4]; 101% in assay [5]; 89.6% in assay [6]. Further, the growth in assay [7] was 128%; in [8] it was 80.4%; in assay [9], 98.8%; in [10], 103%; in assay [11], 91.8%; in [12] it was 102%. Further, the growth is 82% in [13]; 98.5% in assay [14]; 101% in assay [15]; 73.5% in assay [16]; 90.3% in [17]; 89.1% in [18]. Moreover, the growth in assay [19] is 104%.

With `Cc1cccc(NC(=O)N/C(N)=N/c2nc(C)c(C)s2)c1`, the growth was 71.6% in assay [1]; 10.7% in [2]; 58.5% in [3]; 65.2% in assay [4]; 78.2% in assay [5]; 75.1% in assay [6]. Also, the growth in assay [7] is 48.6%; in [8] it was 56.7%; in assay [9], 62.2%; in [10], 28.1%; in assay [11], 22.2%; in assay [12] it was 18.9%. Also, the growth was -3.93% (active) in [13]; 65.4% in [14]; 45% in assay [15]; 62% in [16]; 49.1% in assay [17]; 42.7% in assay [18]. Moreover, in assay [19], the growth was 60.7%.

On to `O=C(CCc1nnc(CN(c2ccccc2)c2ccccc2)o1)c1nc2ccccc2[nH]1`, for which the growth in [1] is 104%; in [2], 76.3%; in assay [3] it was 94.3%; in assay [4] it was 75.3%; in assay [5], 113%; in assay [6], 93.6%. Also, the growth in assay [7] is 95.6%; in assay [8], 97.5%; in assay [9] it was 103%; in assay [10], 102%; in assay [11], 97.4%; in [12], 93.4%. In addition, the growth is 86.9% in assay [13]; 92.7% in [14]; 94.9% in assay [15]; 76.3% in assay [16]; 99.4% in assay [20]; 69.4% in assay [17]. Besides, the growth in assay [19] is 112%.
